Screens deposited in PubChem by National Center for Advancing Translational Sciences (NCATS).
SNCA expr inh = inhibitors of alpha-synuclein (SNCA) gene expression; HEK-293 SNCA-luciferase knock-in, luminescence, 24 h; Potency, µM (top dose mostly 57.2 µM), without a hit: top-dose activity change, negative = inhibition, usual class: inhibitors; hit rate 0.17% among 140,000;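 further: potency means the concentration at half of the fitted maximal effect; plate controls were DMSO cells for no effect and cell-free wells for full effect; nearly all actives have a fitted effect of over 45% in size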
KDM5B inh = blocks human KDM5B histone demethylase activity; hit rate 2.6% among 220,000; KDM5B demethylase, FDH-coupled NADH fluorescence (FDH is formaldehyde dehydrogenase); Potency, µM (titrated, usually from 57.7 µM), most hits filed as inhibitors; AID 1347165; Q9UGL1; further: potency means the concentration at half of the fitted maximal effect; 0% is about no effect; nearly all actives have a fitted effect of over 70% in size
Target sequence (Q9UGL1 whole entry, looked up): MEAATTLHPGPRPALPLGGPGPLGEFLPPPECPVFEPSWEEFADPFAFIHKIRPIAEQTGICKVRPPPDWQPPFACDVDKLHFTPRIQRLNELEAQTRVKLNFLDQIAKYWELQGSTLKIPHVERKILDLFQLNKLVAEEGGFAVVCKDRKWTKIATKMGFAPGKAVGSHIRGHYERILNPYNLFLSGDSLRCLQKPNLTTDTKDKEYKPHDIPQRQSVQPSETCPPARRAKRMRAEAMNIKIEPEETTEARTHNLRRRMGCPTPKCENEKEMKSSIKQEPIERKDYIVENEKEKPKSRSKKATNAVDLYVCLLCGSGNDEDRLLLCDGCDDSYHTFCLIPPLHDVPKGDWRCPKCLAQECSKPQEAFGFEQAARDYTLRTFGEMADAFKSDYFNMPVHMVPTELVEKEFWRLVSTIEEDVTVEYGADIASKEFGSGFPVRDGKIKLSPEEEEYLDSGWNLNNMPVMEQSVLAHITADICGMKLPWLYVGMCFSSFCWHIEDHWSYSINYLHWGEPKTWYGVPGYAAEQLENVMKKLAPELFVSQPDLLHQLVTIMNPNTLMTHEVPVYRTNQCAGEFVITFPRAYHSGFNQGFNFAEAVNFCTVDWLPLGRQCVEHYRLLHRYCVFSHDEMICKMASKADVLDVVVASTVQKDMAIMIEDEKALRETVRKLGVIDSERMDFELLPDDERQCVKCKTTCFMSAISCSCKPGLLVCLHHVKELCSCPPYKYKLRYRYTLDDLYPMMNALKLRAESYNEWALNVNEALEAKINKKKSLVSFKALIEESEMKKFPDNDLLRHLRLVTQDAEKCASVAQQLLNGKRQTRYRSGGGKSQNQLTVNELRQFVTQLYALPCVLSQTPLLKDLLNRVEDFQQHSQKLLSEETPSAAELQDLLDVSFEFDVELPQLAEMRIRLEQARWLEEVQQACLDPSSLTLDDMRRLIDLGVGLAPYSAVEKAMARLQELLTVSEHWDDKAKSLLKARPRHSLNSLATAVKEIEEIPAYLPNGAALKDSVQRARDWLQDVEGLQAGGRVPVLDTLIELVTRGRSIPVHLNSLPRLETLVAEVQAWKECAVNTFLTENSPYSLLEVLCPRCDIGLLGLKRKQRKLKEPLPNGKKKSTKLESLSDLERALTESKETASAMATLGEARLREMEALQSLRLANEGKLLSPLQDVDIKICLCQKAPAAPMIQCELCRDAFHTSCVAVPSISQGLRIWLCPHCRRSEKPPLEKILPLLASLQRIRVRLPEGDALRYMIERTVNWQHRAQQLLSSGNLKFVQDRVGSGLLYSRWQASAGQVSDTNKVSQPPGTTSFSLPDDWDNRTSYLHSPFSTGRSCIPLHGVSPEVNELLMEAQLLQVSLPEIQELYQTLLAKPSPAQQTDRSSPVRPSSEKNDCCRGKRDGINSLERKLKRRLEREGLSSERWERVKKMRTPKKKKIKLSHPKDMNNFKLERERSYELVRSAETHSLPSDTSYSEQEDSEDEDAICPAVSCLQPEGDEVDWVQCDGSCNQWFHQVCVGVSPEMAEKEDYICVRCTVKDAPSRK
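KDM5BΔAP (200 nM final) in 50 mM HEPES pH 7.5, 0.01% Tween-20 was preincubated 10 min at RT with compound over a concentration range. Substrate mix (H3K4me3 12.5 µM, α-KG 25 µM, Fe²⁺, ascorbate, NAD⁺, FDH) was added, and NADH fluorescence change over 30 min gave dose-response curves.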
HEK293 viab = counter-screen for SNCA expression inhibitors: cell viability; HEK-293-SNCA-luc viability, GF-AFC fluorescence, 24 h; Potency, µM (top dose mostly 57.1 µM), inactives show at the highest dose activity change, negative = cytotoxicity, usual class: cytotoxic; hit rate 0.12% among 150,000; AID 1671193;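 further: potency means the concentration at half of the fitted maximal effect; 0% = DMSO-treated cells and -100% = medium-only wells without cells; nearly all actives have a fitted effect of over 30% in size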
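Cytotoxicity counterscreen: after 24 h compound treatment of genome-edited SNCA-luciferase HEK-293 cells, live-cell protease substrate GF-AFC read by fluorescence after 30 min; activity scaled between DMSO (0%) and medium-only (-100%), curves Hill-fitted.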
IP6K1 inhibitor = inhibitors of human IP6K1 | Q92551 | IP6K1 kinase, ADP-Glo luminescence, 2 h; active compounds read low | activity change, % (series mostly up to about 58 µM) | hit rate 0.81% among 140,000 | AID 1645851; in the data active means activity change below about -25%; further: on the % scale 0 is the no-effect control and ±100 the full control effect
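ADP-Glo luminescence measures ADP made by human IP6K1 during a 2 h RT reaction with ATP/IP6 (mix at 1.3 mM/130 uM); top library doses 57.5 and 19.1 uM final.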
* = called active by the depositor; i = inactive; ? = inconclusive; . = no result shown; ! = not confirmed by another sample; [ ] = remark or other dose. This is a sample that favours compounds with a hit; in the whole collection about 2.9% have one here. Unless noted, the call rests on the fitted dose curve; in most records, active means well fitted curve in the direction sought with a large enough effect; inconclusive means small, poorly fitted or top-dose-only effect, or another doubt; inactive means no such curve, though single readings can be large; an effect the other way counts as inactive or inconclusive.

SMILES | SNCA expr inh | KDM5B inh | HEK293 viab | IP6K1 inhibitor
COc1ncccc1-c1cccc(COc2ccc3c(cnn3CC[S+](C)(=O)[O-])c2)c1 | 27.1%[87.6 µM] | 31.6µM* | -17.8%[87.6 µM] | -5.5
c1cncc(-c2ccnc(N3CCCOC(Cn4cccn4)C3)n2)c1 (centres undefined) | -15.7% | 25.1µM* | -2.8% | -17.2
COc1ccc(C(=O)NC(C)C(=O)N2CCN(c3ccccn3)CC2)cc1F (centres undefined) | -23.6% | ? | -7.9% | 4.1
O=C1CC2(CCN(C(=O)c3ccccc3F)CC2)Oc2ccccc21 | 13.5% | 25.1µM* | -2.7% | 8.8
COc1ccccc1-c1ccnc(N[C@H]2CO[C@H]3[C@@H]2OC[C@@H]3NC(=O)c2ccccc2)n1 | -16.3%[87.6 µM] | 35.5µM* | -1.7%[87.6 µM] | -7.9
Cc1cc(-c2cc3c(cn2)N(C)CCN(C)C3)ccn1 | 24.4%[87.6 µM] | 31.6µM* | -12.7%[87.6 µM] | -15.7
COc1cccc(CCC(=O)NCc2nnc3c(-c4nc(C5CC5)no4)cccn23)c1 | ? | ? | -12.6% | -5.2
CCn1c(=O)c2ccnn2c2ccc(C(=O)NCCc3cccnc3)cc21 | -6.6% | 31.6µM* | 2.3% | 2.3
O=C(N[C@@H]1CN(c2ncccn2)C[C@H]1CO)c1cc2ccccc2[nH]1 | 118.8% | 14.1µM* | -2.8% | 2.0
COc1ccc(CNC(=O)c2ccc(Cn3ccn4nc5c(c4c3=O)CCCC5)cc2)cc1OC | 26.0% | ? | -16.3% | 5.9
O=C(NC1CCCC1)N1CC(Oc2ccccc2-c2nc(-c3ccccc3)no2)C1 | ? | 28.2µM* | -29.3% | -2.5
CN1CCC(N2CC[C@H](c3nnc(-c4ccc(Cl)cc4)o3)C2)CC1 | 7.8%[87.6 µM] | ? | 4.6%[87.6 µM] | 8.9
CCOC(=O)CSc1ncn(-c2nc(NC3CC3)nc(N(C)C)n2)n1 | . | i | . | .
Cc1ccc(C(=O)NCc2ccc(N3CCN(C)CC3)nc2)o1 | . | i | . | .
CCOc1ccc(C2Cn3nnc(-c4nc(-c5ccccc5Br)no4)c3CO2)cc1 (centres undefined) | -1.8% | 22.4µM* | 0.9% | -1.6
Cc1ccc(OCCNC(=O)c2cc3ccccc3n2C)cc1 | . | i | . | .
CN(C)CCNC(=O)c1nc2nc(-c3ccccc3)c(-c3ccccc3O)cc2n1C | 33.5%[87.6 µM] | ? | -1.9%[87.6 µM] | -0.5
COC(=O)[C@@H]1Cc2c([nH]c3ccccc23)[C@H]2C[C@@H](NCCN(C)C)C[C@@H](c3cccc(Cl)c3)N21 | ? | i | ? | -10.5
COC[C@@H]1CCCN1Cc1cn(-c2ccccc2)nc1-c1ccc(OC)cc1F | -7.9% | i | -4.8% | 3.3
COc1ccc(-c2cc(C(=O)NCc3ccnc(N)c3)c3c(c2)ncn3C)cc1 | 8.4%[87.6 µM] | 39.8µM* | -6.0%[87.6 µM] | 0.7
O=C(NCC(c1cccs1)N1CCCC1)c1nn(Cc2ccccc2)c(=O)c2ccccc12 (centres undefined) | . | i | . | .
NC(=O)NCC(=O)N1CCc2onc(-c3cccc4ccccc34)c2C1 | 9.8% | ? | 5.3% | 6.6
CCc1nnc([C@@H]2CC(F)(F)CN2C(=O)COc2ccc(F)cc2)o1 | -18.3% | i | 3.3% | -2.7
CN(C)C[C@@H]1CN(c2ccccn2)C[C@H]1NC(=O)Cn1c(=O)oc2ccccc21 | 13.1% | 22.4µM* | 4.0% | 19.1
CC(C)NC(=O)c1nc(C(C)(C)C)c2cnccn12 | -41.9%[87.6 µM] | 126µM* | -7.2%[87.6 µM] | -9.9
SMILES | SNCA expr inh | KDM5B inh | HEK293 viab | IP6K1 inhibitor
Cc1cccc(N2CCN(C(=O)c3noc(-c4ccc5c(c4)OCO5)n3)CC2)c1 | 46.2% | ? | 11.2% | 3.3
CN1CCC2(C1)CN(CC1CC1)c1ccc(C(=O)NCc3cccs3)cc12 (centres undefined) | 4.0%[87.6 µM] | ? | -9.1%[87.6 µM] | -1.7
C[C@H](C(=O)NCCN1CCOCC1)C1CC[C@@]2(C)Cc3sc(-c4ccccc4)nc3[C@@H](C)[C@@H]2[C@H]1O (some centres undefined) | 0.794µM* | 25.1µM* | 2.1% | -2.8
O=C(NCc1nnc2ccc(-c3ccc(Cl)cc3)nn12)c1cccc(Cl)c1 | 0.0% | 22.4µM* | -8.1% | 4.5
Cn1cccc1C(=O)N[C@@H]1CN(c2ncccn2)C[C@H]1CO | 8.1% | ? | 5.7% | 6.9
COc1cccc(NC(=O)Cn2cccc2-c2nc(-c3ccc(OC)c(F)c3)no2)c1 | 48.6% | i | -2.1% | 6.0
Nc1cccn2nc(C3CCC3)nc12 | -2.5% | 17.8µM* | 10.2% | 12.4
O=C(NCC1CCCCC1)c1noc(-c2ccc[nH]c2=O)n1 | -20.3% | i | 4.5% | 5.5
COC(=O)CNC(=O)c1ccc2nnc(-c3cccc([S+](C)(=O)[O-])c3)n2c1 | 4.9% | . | 2.9% | 12.8
CN1CCCN(S(=O)(=O)c2ccc(C(F)(F)F)cc2)c2ccccc21 | -29.8% | 14.1µM* | -1.7% | -0.1
COc1cccc(CC(=O)NC2CCN(c3cc(-c4cccs4)[nH]n3)C2)c1 (centres undefined) | 0.2% | 28.2µM* | -4.9% | -8.5
O=C(O)CSCC(=O)N[C@H]1CO[C@H]2[C@@H]1OC[C@@H]2Nc1nccc(-c2cccc(F)c2)n1 | -20.8% | 25.1µM* | -1.2% | 3.2
C=CCN(C)C(=O)[C@@H](C)C1CC[C@@]2(C)Cc3sc(-c4cccnc4)nc3[C@@H](C)[C@@H]2[C@H]1O (some centres undefined) | ? | 31.6µM* | -4.3%[87.6 µM] | -0.4
COc1cccc(CC(=O)NCc2nnc3c(-c4nc(C)no4)cccn23)c1 | -5.6% | 17.8µM* | 5.4% | 4.9
O=C1OCCN1CCNc1ccc(-c2nc(-c3ccccc3F)no2)cn1 | -10.7% | 28.2µM* | -13.9% | 9.8
O=C(c1ccc(F)c(F)c1)N1CCCC(n2cc(-c3nc(-c4ccccc4)no3)nn2)C1 (centres undefined) | 67.7% | i | -3.9% | -6.0
CCCc1noc(-c2cccn3c(CNC(=O)c4ccc(N(C)C)cc4)nnc23)n1 | -10.1% | ? | -20.8% | 9.5
COC[C@@H]1CN(c2ncccn2)C[C@H]1C(=O)NCc1c(C)n[nH]c1C | 24.6% | 28.2µM* | -14.5% | 0.0
Cc1cn2nc(C(=O)NCc3cccc(Cl)c3)cc2c(N(C)Cc2ccccc2)n1 | 2.5% | 25.1µM* | -4.2% | -6.4
Cc1ccc2c(C(=O)N3CCN(C(C)C)CC3)cc(NC(=O)C(C)C)cc2n1 | 12.4% | 25.1µM* | 3.4% | 2.5
Cc1noc(C)c1-c1cc2c(cc(C)n2C)c(-c2cccnc2)n1 | 60.5%[87.6 µM] | 35.5µM* | 6.9%[87.6 µM] | -22.1
CC(Sc1ccccn1)C(=O)NN=C1CCCCC1 (centres undefined) | . | i | . | .
COCCNc1ncccc1-c1noc([C@@H]2CCCN2C2CCOCC2)n1 | 0.2%[87.6 µM] | 39.8µM* | -11.8%[87.6 µM] | 14.5
O=c1cc(CN2CCOCC2)occ1OCCCCCSc1ccnc2cc(C(F)(F)F)ccc12 | ? | . | 29.9µM*! | -23.6
COc1cc(CNC(=O)c2cc(-c3cccc(N(C)C)c3)cc3ncn(C)c23)ccn1 | 74.5%[87.6 µM] | i | -23.2%[87.6 µM] | -0.3
